# This is a sample that favours compounds with a hit; in the whole collection about 19% have one here.
# HT1080 IDH1KD tx: toxicity to HT-1080 IDH1 knockdown cells (counter line); 360,000 compounds, 2% hits; AID 686971; Potency, µM (highest dose often 46.1 µM), without a hit: top-dose activity, negative = toxicity, most hits filed as cytotoxic; HT-1080 IDH1 knockdown viability, ATP luminescence, 48 h;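 further: 0% = DMSO wells and -100% = cell-free medium wells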
#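 CellTiter-Glo luminescence after 48 h compound exposure at 37 degrees C of IDH1-knockdown HT-1080 cells in 5% FBS RPMI. %Activity scaled between DMSO wells and cell-free media wells, with curves fitted and assigned curve classes.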
# TDP1 cell noCPT: qHTS for Inhibitors of human tyrosyl-DNA phosphodiesterase 1 (TDP1): qHTS in cells in absence of CPT. DT40 Tdp1-/- hTDP1 cells, no CPT, ATP luminescence, 48 h. Potency, µM (doses to about 46.2 µM), for the others: at the highest dose activity change, negative = growth inhibition, hits mostly inhibitors. 420,000 compounds, 15% hits. AID 686978, 2013; further: nearly all actives have a fitted effect of over 55% in size
#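 Seeded 400 DT40-hTDP1 cells/well (vehicle DMSO, no 20 nM CPT); pinned compounds; ≥48 hr at 37 °C; CellTiter-Glo luminescence as viability measure.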
# HT1080-NT tox: kills 2HG-producing HT-1080-NT fibrosarcoma cells. 360,000 compounds, 1.6% hits. HT-1080-NT fibrosarcoma viability, CellTiter-Glo ATP luminescence, 48 h. AID 686970. Potency, µM (top dose mostly 46.1 µM), without a hit: top-dose activity, negative = less viability, usual class: cytotoxic;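 further: NT is the 2HG producing partner of a matched IDH1 knockdown line; 0% = DMSO-treated cells and -100% = media-only wells without cells; nearly all actives have a fitted effect of over 55% in size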
#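 Toxicity toward the 2HG-producing NT line was scored as %Activity, normalised to DMSO and no-cell wells, from CellTiter-Glo luminescence after 48 hours' treatment.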
# DT40 TDP1 CPT: DT40-hTDP1 cell growth loss with CPT; chicken DT40 Tdp1-/-;hTDP1 cells + 20 nM CPT, ATP luminescence, 48 h; Potency, µM (top dose mostly 46.2 µM), for the others: at the top dose activity change, negative = growth inhibition, most hits filed as inhibitors; 420,000 compounds, 12% hits; AID 686979; further: nearly all actives have a fitted effect of over 55% in size
#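 Chicken DT40 Tdp1-/- cells stably complemented with human TDP1 were seeded at 400 cells/well in medium containing 20 nM camptothecin, exposed to pin-transferred compounds, and grown at 37 °C for at least 48 hr. Viability was read as ATP luminescence.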
# KB-V1 MDR tox: kills drug-selected multidrug resistant KB-V1 cells; 400,000 compounds, 3.4% hits; KB-V1 MDR cells viability, CellTiter-Glo, 72 h; Potency, µM (titrated, usually from 46.1 µM), actives largely listed as cytotoxic; AID 1347076; further: nearly all actives have a fitted effect of over 60% in size
#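 Luminescent ATP read-out (CellTiter-Glo, 10 min) measures survival of drug-selected KB-V1 MDR cells after 72 h, 37 degrees C compound exposure. Medium: phenol-red-free DMEM, 10% FBS. Values from fitted concentration-response curves.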
# KB-3-1 cytotox: kills parental KB-3-1 adenocarcinoma cells | KB-3-1 viability, CellTiter-Glo ATP luminescence, 72 h | Potency, µM (highest dose often 46.1 µM), hits mostly cytotoxic | 400,000 compounds, 1.4% hits | AID 1347075; further: nearly all actives have a fitted effect of over 60% in size
#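 Parental KB-3-1 viability, qHTS format: 72 h compound exposure, 37 °C; CellTiter-Glo; media-only wells and DMSO plates as controls; concentration-effect fits on corrected data.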
# Starred values were filed as active, the others as inactive; i = inactive; ? = inconclusive; . = no result shown; [ ] = remark or other dose. The call rests on the fitted dose curve; in most records, active means well fitted curve in the direction sought with a large enough effect; inconclusive means small, poorly fitted or top-dose-only effect, or another doubt; inactive means no such curve, though single readings can be large; an effect the other way counts as inactive or inconclusive. Unless noted, on the % scale 0 is the no-effect control and ±100 the full control effect; potency means the concentration at half of the fitted maximal effect.
SMILES,HT1080 IDH1KD tx,TDP1 cell noCPT,HT1080-NT tox,DT40 TDP1 CPT,KB-V1 MDR tox,KB-3-1 cytotox
COc1ccc(-c2nc3ccccc3o2)cc1NC(=O)COc1ccc(C)cc1,.,-18%,.,?,i,i
Cn1cc([C@]2(O)C(=O)Nc3ccc(F)cc32)c2ccccc21,0%,-29%,2%,-12%,i,i
Cc1cccc(NC(=O)CCCn2nc(C)c3c(C)n(-c4ccccc4)nc3c2=O)c1C,.,-28%,.,1%,i,i
CCOC(=O)c1c(C)[nH]c(C)c1S(=O)(=O)N1CCCC(C(=O)NCc2ccc(Cl)cc2)C1 (configuration not stated),.,0%,.,-19%,?,i
COc1ccc(OC)c(NS(=O)(=O)c2ccc3[nH]c(=O)[nH]c3c2)c1,-6%,?,-18%,-22%,i,?
CCOC(=O)c1cc(-c2ccccc2)n(CCCC(=O)Nc2cc(C)ccc2OC)c1C,.,23µM*,.,18µM*,i,i
O=C(Cn1c(=O)c2sccc2n(CC(=O)Nc2ccc(Cl)cc2Cl)c1=O)NCCc1ccccc1,.,-18%,.,?,.,.
Cc1c(Cl)cccc1NC(=O)C(CCS(C)(=O)=O)N1Cc2ccccc2C1=O (configuration not stated),.,-38%,.,?,i,i
COc1cccc2cc(C(=O)CS(=O)(=O)c3ccc(Cl)cc3)c(=O)oc12,5%,?,-1%,?,i,i
COc1cc(/C=C2\CCc3ccccc3C2=O)cc(OC)c1OC,?,16µM*,-13%,18µM*,?,?
Nc1cc(C(=O)O)c(N)c2c1C(=O)c1ccccc1C2=O,?,?,?,16µM*,i,?
O=C(CCl)N1c2ccccc2Sc2c1ccc1ccccc21,?,5.8µM*,?,3.7µM*,?,?
CCCN(CCC)S(=O)(=O)c1ccc2c(c1)N(CC(=O)NCc1ccc(F)cc1Cl)C(=O)CS2,.,?,.,?,i,?
Oc1ccc(N2CCN(C(c3cccnc3)c3nnnn3Cc3ccccc3)CC2)cc1 (configuration not stated),8%[9.24 µM],18µM*,-1%,?,i,i
O=C(c1ccc2c(c1)OCCO2)N1CCN(c2ccccn2)CC1,26%,8%,22%,0%,i,i
Cc1cccc(COC[C@H](Cc2ccccc2)N2CCN(C(=O)c3ccc(C(F)(F)F)cc3)CCC2=O)c1,?,18µM*,?,?,?,?
NS(=O)(=O)c1ccc(NC(=O)Cc2c(F)cccc2Cl)cc1,1%,-8%,-6%,-5%,i,i
CCOC(=O)/C=C/[C@H]1CC(c2ccccc2)(c2ccccc2)CO1,0%,?,0%,?,i,i
CCC1(C)COC(C)(CC(=O)NNC(=O)Nc2ccccc2)OC1 (configuration not stated),20%,6%,14%,11%,i,i
CC(C)(C)OC(=O)NCCC(=O)N/N=C/c1ccc2nccnc2c1,12%,-25%,0%,0%,i,i
CCCc1ccc(C(=O)CCC(=O)NNC(=O)c2ccncc2)cc1,14%,25%,9%,-7%,?,10µM*
N/C(=N\OC(=O)c1cc([N+](=O)[O-])ccc1Cl)c1cccnc1,21%,?,19%,?,?,?
CN1CCN(c2nc3c(S(=O)(=O)c4ccc(Cl)cc4)nnn3c3ccsc23)CC1,.,?,.,?,i,i
COc1ccc(-c2ccc(CN3C(C(C)C)C(=O)N(Cc4cn(Cc5ccco5)nn4)CCS3(=O)=O)cc2)cn1 (configuration not stated),-3%,21µM*,-9%,18µM*,i,i
CC(C)c1ccc(S(=O)(=O)Nc2cc3c(cc2NCc2ccccc2)n(C)c(=O)n3C)cc1,.,?,.,?,?,23µM*
SMILES,HT1080 IDH1KD tx,TDP1 cell noCPT,HT1080-NT tox,DT40 TDP1 CPT,KB-V1 MDR tox,KB-3-1 cytotox
CC(=O)c1cccc(-c2ccnc3c2CC(C(=O)NCc2ccc(F)c(F)c2)O3)c1 (configuration not stated),?,4.1µM*,?,4.1µM*,?,5.2µM*
CCOc1ccc(NC(=O)CCS(=O)(=O)c2ccc3c(c2)n(C)c(=O)c(=O)n3C)cc1,.,4%,.,16%,.,.
CC(CC(=O)Nc1ccc2c(c1)c(=O)n(C)n2-c1ccccc1)c1ccccc1 (configuration not stated),2.9µM*,5.2µM*,3.7µM*,5.2µM*,10µM*,4.6µM*
FC(F)(F)c1ccccc1-c1nc(NCCN2CCOCC2)c2ccccc2n1,.,-11%,.,0%,.,.
COc1ccccc1OCCn1c(NC(=O)c2ccccc2Cl)nc2ccccc21,.,16µM*,.,23µM*,i,i
COc1ccccc1CSc1nc2n(n1)C(c1ccccc1)C(C(=O)Nc1ccc(C)cc1)=C(C)N2 (configuration not stated),.,23µM*,.,16µM*,i,i
CN(C)c1ccc(/C=C2\C=Nc3ccccc32)cc1,.,?,.,?,i,i
BrC(=C\c1ccccc1)/C=N/Nc1nc(N2CCOCC2)nc(N2CCOCC2)n1,?,13µM*,?,2.3µM*,i,i
CN(C)CCCN(Cc1cc2cc3c(cc2[nH]c1=O)OCO3)C(=S)Nc1ccccc1,-4%,-4%,-6%,0%,i,?
CC1=C(C(=O)Nc2ccccc2)C(c2ccncc2)n2nc(SCc3ccccc3F)nc2N1 (configuration not stated),.,2%,.,-15%,i,i
O=C1c2[nH]nc(-c3ccccc3O)c2C(c2ccc(Cl)cc2)N1CCc1ccccc1 (configuration not stated),.,16µM*,.,21µM*,.,.
COc1ccc(CNC(=O)C[C@H]2C(=O)N(Cc3ccccc3)C[C@@H]2Cc2ccccc2)cc1,-11%,18µM*,-14%,?,?,i
Cc1noc(-c2ccc(N3CCC(C)CC3)c([N+](=O)[O-])c2)n1,.,?,.,?,i,i
CC(NC(=O)c1ccc(CS(C)(=O)=O)cc1)C1CC2CCC1C2 (configuration not stated),1%,-14%,0%,-6%,i,i
Cn1c(=O)c2nc(-c3ccccc3)c(-c3ccccc3)nc2n(C)c1=O,3%,21µM*,-6%,?,i,i
C[C@@H]1CCCCO[C@@H](CN(C)S(=O)(=O)c2cccs2)[C@@H](C)CN([C@H](C)CO)C(=O)c2cc(NS(=O)(=O)c3ccccc3)ccc2O1,-14%,8.2µM*,-23%,16µM*,i,i
Cc1ccc(N2CC(c3nc4ccccc4n3C)CC2=O)cc1C (configuration not stated),3%,?,6%,-18%,i,i
Cc1ccc(C)c(N2CCN(CCCNC(=O)Cn3c(=O)c4cccn4c4cccnc43)CC2)c1,-16%,?,-21%,21µM*,i,i

# Source: PubChem (National Center for Advancing Translational Sciences (NCATS))
